ALDH1A1 block = inhibitors of human aldehyde dehydrogenase 1A1 | P00352 | Purified ALDH1A1, NADH fluorescence, propionaldehyde substrate | Potency, µM (titrated, usually from 75.3 µM), for the others: top-dose activity, negative = inhibition, hits mostly inhibitors | 7.3% of 220,000 active; active means well fitted inhibition curve with a large enough effect, not every such curve was filed as active; inconclusive means small, poorly fitted or top-dose-only effect, or another doubt; inactive means no such curve, though single readings can be large or run the other way;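 further: potency means the concentration at half of the fitted maximal effect; plate controls were no enzyme wells and a reference inhibitor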
Target sequence (P00352 whole entry, looked up): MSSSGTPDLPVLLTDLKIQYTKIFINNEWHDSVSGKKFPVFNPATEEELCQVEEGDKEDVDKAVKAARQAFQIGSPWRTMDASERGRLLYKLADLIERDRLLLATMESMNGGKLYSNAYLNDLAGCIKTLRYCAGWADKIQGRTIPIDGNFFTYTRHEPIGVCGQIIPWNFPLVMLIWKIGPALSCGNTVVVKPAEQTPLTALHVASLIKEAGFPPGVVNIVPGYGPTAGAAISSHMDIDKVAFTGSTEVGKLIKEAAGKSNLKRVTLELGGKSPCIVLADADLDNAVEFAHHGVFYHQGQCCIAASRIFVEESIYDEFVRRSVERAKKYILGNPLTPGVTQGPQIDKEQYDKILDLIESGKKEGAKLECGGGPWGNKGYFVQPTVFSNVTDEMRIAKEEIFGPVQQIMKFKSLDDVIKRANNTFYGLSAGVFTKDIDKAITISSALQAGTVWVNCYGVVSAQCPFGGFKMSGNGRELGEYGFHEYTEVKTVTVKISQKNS
12-hLO inh = inhibitors of human 12-lipoxygenase (ALOX12); AID 1452; Potency, µM (titrated, usually from 57.1 µM), without a hit: at the top dose activity change, negative = inhibition, actives largely listed as inhibitors; 0.12% of 150,000 active; P18054; purified 12-hLO, xylenol orange hydroperoxide absorbance; further: potency means the concentration at half of the fitted maximal effect; nearly all actives have a fitted effect of over 55% in size
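Hydroperoxide output read as Fe(III)-xylenol orange absorbance, 573-to-405 nm ratio, after 30 min reaction with 40 uM arachidonic acid. Enzyme: 150 nM purified human 12hLO, 15 min compound preincubation; 25 mM Hepes pH 7.0, room temperature.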
IMPase Li cell = cell-permeable IMPase inhibitors with lithium potentiation; 0.35% of 210,000 active; AID 1457; Potency, µM (titrated, usually from 59.4 µM), for inactives: at the highest dose activity, negative = IMPase inhibition, most hits filed as inhibitors; CHO-M1 cells, IP1 TR-FRET (IP-One), carbachol + lithium;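 further: IP1 builds up when IMPase is blocked and the TR-FRET signal falls; potency means the concentration at half of the fitted maximal effect; plate controls were basal vehicle for no effect and high inhibitor control for full effect; nearly all actives have a fitted effect of over 50% in size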
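Test compounds were applied to CHO-M1 cells previously cultured for 16–30 h at 2000 per well. A small lithium amount accompanied them; after 30 min at 37C, IP1 was quantified by TR-FRET.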
IMPase inh = membrane-permeable compound that blocks inositol monophosphatase; P97697; 120,000 tested, under 10 active; CHO-M1 cells, IP1 accumulation, HTRF TR-FRET ratio; inhibition (IP1 accumulation), % at 46.1 µM; active means well fitted curve in the direction sought with a large enough effect in the signal ratio, not every such curve was filed as active; inconclusive means small, poorly fitted or top-dose-only effect, or a change in a side signal; inactive means no such curve, though single readings can be large or run the other way; the % refers to the signal ratio;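 further: cells stimulated with carbachol in lithium chloride buffer; plate controls were DMSO basal wells for no effect and reference inhibitor wells for full effect; higher means more IMPase inhibition seen as more IP1 and lower FRET ratio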
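Carbachol-driven Gq signalling in CHO-M1 cells (2000/well) generates IP1. Compounds that block IMPase raise IP1 and so reduce the FRET signal from Eu-anti-IP1 and d2-IP1 after a 10 min room-temperature lysis.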
HPGD block = blocks human HPGD enzyme activity; 4.3% of 150,000 active; purified HPGD, NADH fluorescence kinetic, PGE2 substrate; P15428; Potency, µM, inactives show top-dose activity change, negative = inhibition, most hits filed as inhibitors; active means well fitted inhibition curve with a large enough effect, not every such curve was filed as active; inconclusive means small, poorly fitted or top-dose-only effect, or another doubt; inactive means no such curve, though single readings can be large or run the other way; further: potency means the concentration at half of the fitted maximal effect
Target sequence (P15428 whole entry, looked up): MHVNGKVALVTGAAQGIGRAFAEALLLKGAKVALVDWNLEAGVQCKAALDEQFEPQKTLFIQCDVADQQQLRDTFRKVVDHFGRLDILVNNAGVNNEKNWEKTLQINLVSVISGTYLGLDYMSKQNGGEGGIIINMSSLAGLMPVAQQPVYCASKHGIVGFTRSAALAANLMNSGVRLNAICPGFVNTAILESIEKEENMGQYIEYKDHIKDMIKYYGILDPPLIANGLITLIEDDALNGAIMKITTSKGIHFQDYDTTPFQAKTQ
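NADH formation kinetics: reaction with 30 uM PGE2 and 1 mM NAD+ (final), 20 nM enzyme, Tris-HCl pH 8 with Tween 20, after 15 min compound preincubation at room temperature. Fluorescence change, last versus first of five reads.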
PNC inhibitor = perinucleolar compartment assembly inhibition; PC3M PTB-GFP, PNC prevalence imaging, 16 h; active compounds read low; activity change (PNC), negative = inhibition, % at 10 µM; 3.1% of 140,000 active; AID 2417;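 active means readout at or below -70, meaning at least 70% loss of cells showing the perinucleolar compartment, a nuclear body marking cancer cells; inconclusive means readout between -30 and a set limit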;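 further: plate controls were DMSO wells for no effect and camptothecin positive control wells for full effect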
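Compounds are pinned in duplicate onto adhered PC3M cells stably expressing GFP-tagged PTB and incubated 16 h at 37 C. Cells are then fixed, nuclei stained with Hoechst, and PNC-positive cells counted.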
Numbers without * were called inactive; u = inconclusive; x = no result shown; [ ] = remark or other dose. Sampled rows, rich in hits. Any-hit rate of the full collection: about 11%. Unless noted, the call rests on the fitted dose curve; in most records, active means well fitted curve in the direction sought with a large enough effect; inconclusive means small, poorly fitted or top-dose-only effect, or another doubt; inactive means no such curve, though single readings can be large; an effect the other way counts as inactive or inconclusive. Unless noted, on the % scale 0 is the no-effect control and ±100 the full control effect.

SMILES | ALDH1A1 block | 12-hLO inh | IMPase Li cell | IMPase inh | HPGD block | PNC inhibitor
CCOC(=O)N/N=C/c1c(C)nn(-c2cccc(C(F)(F)F)c2)c1Cl | 16% | -1% | 9% | 8 | -19% | -83*
Cc1cc2cc(CNC(=O)NC3CCCCC3)ccc2n1C | -2% | -5% | u | -2 | 28µM* | -11
O=C(Nc1ccc(N=Nc2ccccc2)cc1)c1cccc(Cl)c1 | 12% | -2% | -7% | 13 | 2% | -111*
C1CCC(c2nn3c(-c4n[nH]c5c4CCC5)nnc3s2)CC1 | u | -15% | x | 0 | x | u
C[C@@H](O)CNC(C)(C)CC(=O)N[C@@H]1CCc2ccccc2N(Cc2ccc(-c3ccccc3-c3nn[nH]n3)cc2)C1=O | 5% | -3%[0.00818 µM] | 21% | x | 1% | x
O=C(CSc1nc2scc(-c3ccco3)c2c(=O)n1-c1ccccc1)NCC1CCCO1 (configuration not stated) | 13µM* | -13% | 23%[38.3 µM] | -2 | -9% | -6
O=C(N=C1c2ccccc2CN1c1cccc(Cl)c1)c1cccnc1 | 2% | -1% | 13% | -6 | -4% | 3
CC1CCN(c2ccc(C=O)o2)CC1 | 14µM* | x | -1% | x | x | x
O=C(NC1CCCCC1)N(Cc1ccccc1)Cc1ccco1 | u | -11% | 15%[38.3 µM] | 7 | -8% | u
O=C(CSc1nnc(CNC(=O)c2ccccc2F)o1)Nc1ccc2c(c1)OCCO2 | 10µM* | 2% | 23%[38.3 µM] | 2 | -9% | 9
COC(=O)c1ccc2c(=O)[nH]c(CSc3nc(C)cs3)nc2c1 | 24µM* | x | 1% | x | x | x
COC(=O)c1c(NC(=O)/C(C#N)=C/c2ccccc2)sc2c1CCC2 | x | x | x | 3 | x | x
O=C(Nc1ccccc1C(F)(F)F)c1cc(-c2ccccc2O)on1 | -3% | 3% | -2% | 2 | -16% | -100*
CCN1C(=O)[C@H]2[C@H]3[C@H](O)[C@H](O)C/C(=N/OCc4ccccc4)[C@H]3CC[C@@H]2C1=O | -1%[13.5 µM] | x | x | x | x | x
Cc1cc(OCC(=O)NCC(C)C)cc(C)c1Br | u | -4% | -1%[38.3 µM] | 4 | 14µM* | 14
C[C@@H](c1ccccc1)N1C(=O)[C@H]2[C@H]3[C@H](O)[C@H](O)C/C(=N/NC(=O)OCc4ccccc4)[C@@H]3CC[C@@H]2C1=O | -6%[13.5 µM] | x | x | x | x | x
CCn1ncc(C2=NOC(C(=O)NCc3ccc(Cl)cc3)C2)c1C (configuration not stated) | 0% | -5% | 11%[38.3 µM] | 7 | -14% | -82*
CC1CCCCN1C(=O)/C(=C\c1ccccc1)c1ccccc1 (configuration not stated) | -5% | 6% | 4%[38.3 µM] | 7 | 14µM* | 28
CC(=O)c1cc(C(=O)Nc2ccccc2C(=O)O)oc1C | 0.71µM* | 0% | -3%[38.3 µM] | -8 | u | -9
O=C1OCCC1Sc1nc2cc(Cl)ccc2n1Cc1ccccc1 (configuration not stated) | 25µM* | -23% | 5%[38.3 µM] | u | -21% | -23
O=C(c1cccc(Cl)c1)N1CCN(c2ncnc3c2cnn3-c2ccccc2)CC1 | 7.9µM* | x | 16% | x | x | x
CCC(Sc1nc(C)cc(=O)[nH]1)C(=O)Nc1nc(-c2ccccc2)cs1 (configuration not stated) | u | 2% | 36%[38.3 µM] | -1 | -26% | u
O=C(CCCCCN1C(=O)c2ccccc2C1=O)Nc1ccc2c(c1)OCCO2 | 28µM* | -2% | 15%[38.3 µM] | -1 | -12% | 37
O=C(NCCCN1CCN(CCCNC(=O)c2ccc3c(c2)OCO3)CC1)c1ccc2c(c1)OCO2 | u | -4% | 38%[38.3 µM] | 11 | -18% | -3
O=C(COc1ncnc2ccccc12)NCCC1=CCCCC1 | 2% | 4% | 4%[38.3 µM] | u | -8% | -25
SMILES | ALDH1A1 block | 12-hLO inh | IMPase Li cell | IMPase inh | HPGD block | PNC inhibitor
COc1cc2nc(Cl)nc(N3CCN(C)CC3)c2cc1OC | -9% | x | -2% | x | x | x
C=CCn1c(SC2CCOC2=O)nc2sc(C)c(C)c2c1=O (configuration not stated) | 2% | -6% | -3% | 7 | -26% | -80*
COc1cc2c(C(=O)N3CCN(C4CCCCC4)CC3)cn(CC(C)C)c(=O)c2cc1OC | 22µM* | -9% | 11%[38.3 µM] | 1 | -8% | u
Cc1c(Cl)cccc1NC(=O)c1ncn(-c2ccccc2)n1 | x | x | x | -4 | x | x
Cc1c(N=C2NC(=O)/C(=C/c3cccc([N+](=O)[O-])c3)S2)c(=O)n(-c2ccccc2)n1C | 6% | -3% | -8% | x | 2.5µM* | 11
CCCCCOc1ccc2oc(=O)c3c(c2c1)CCCN3C(=O)CN1CCCC(C(=O)OCC)C1 (configuration not stated) | 25µM* | 4% | 50%[38.3 µM] | 6 | -12% | 40
Nc1cc(N)nc(SCCOc2ccccc2F)n1 | 2% | -2% | -10% | -7 | -21% | u
COc1nc(OC)nc(N2CCC(C(=O)Nc3cccc4c3CCCC4)CC2)n1 | 6% | 5% | -1%[38.3 µM] | 0 | -8% | 77
C[C@@]12CCC(OC(=O)c3ccccc3)CC1CCc1ccccc12 (some centres not stated) | 3% | -1% | 14% | x | -18% | x
Cc1ccc(NCc2nnc(SCC(=O)c3ccccc3)o2)c(C)c1 | -3% | -11% | -20%[38.3 µM] | u | -5% | -16
O=C(c1cc2c(ccc3ccccc32)oc1=O)N1CCCC1 | u | -3% | -9%[38.3 µM] | -7 | u | -4
Cc1ccc(S(=O)(=O)N2CCN(CC(=O)NC3CCCc4ccccc43)CC2)cc1C (configuration not stated) | 0.45µM* | -11% | 21%[38.3 µM] | 10 | -10% | 36
COc1ccc(C(=O)COC(=O)CCN2C(=O)C3C4CC(C(Br)C4Br)C3C2=O)cc1 (configuration not stated) | -5% | -4% | -1%[38.3 µM] | 4 | -10% | 35
CCOC(=O)c1ccc(NC(=O)CC2Nc3ccccc3NC2=O)cc1 (configuration not stated) | x | x | x | 2 | x | x
COc1cccc(CN(CC2CCCO2)S(=O)(=O)c2ccc(-n3cnnn3)c(OC)c2)c1 (configuration not stated) | u | x | 11% | x | x | x
Cc1cc2ncc(-c3ncc(C(F)(F)F)cc3Cl)cn2n1 | 7% | 2% | -7%[38.3 µM] | u | -6% | -81*
CC1=NN(c2ccccc2)C(=O)C1 | 10µM* | -6% | 4% | 7 | 5% | 14
Cc1cc(N2CCC(C(=O)N3CCN(c4cccc(C)c4C)CC3)CC2)n2ncnc2n1 | 4µM* | 0% | 6%[38.3 µM] | 10 | -23% | 26
C=C(C)[C@H]1CC=C(CO)CC1 | u | -8%[0.00818 µM] | 0% | x | -9% | x
S=c1nc[nH]c2c1sc1nc(-c3ccccc3)c3c(c12)CCCC3 | 2.5µM* | -1% | u | 2 | -20% | -21
CCCCOC(=O)c1ccc(NC(=O)CSCc2n[nH]c(=O)[nH]2)cc1 | 13µM* | 1% | -13%[38.3 µM] | -1 | -15% | 7
